Some test systems named below: NCI-H23 lung; NCI-H226 lung; NCI-H322M lung; HOP-62 NSCLC; NCI-H460 lung; HOP-92 NSCLC; NCI-H522 lung; A549/ATCC NSCLC; 786-0 renal; COLO 205 colon; DU-145 prostate; K-562 leukemia; MALME-3M melanoma; MDA-MB-231 breast; RXF 393 renal; SF-268 CNS; SF-295 CNS; SF-539 CNS; UACC-257 melanoma; M14 melanoma.
Experiment in all cases: NCI-60 one-dose screen, 48 h (100 = growth as untreated, 0 = no growth, -100 = all killed)
Holding throughout (conditions): 10 µM unless noted

Our source for the growth values is PubChem BioAssay (NCI).

About 83,000 compounds went through this panel and 20% of them were active in at least one assay; those are over-represented in the sample as a whole.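 Step 1: grow cells in 96-well plates. Step 2: add test compound at a single concentration. Step 3: incubate 48 h. Step 4: record percent growth.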 A number with no mark means an inactive call. The source made the active and inactive calls. The calls were made as follows: active = growth percent below 10; inactive = the rest.

On to `Cc1ccc(OCCOCCOCCOc2ccc(C)n(O)c2=S)c(=S)n1O`, for which the growth in the test with NCI-H23 lung was 44.9%; with NCI-H226 lung it was 29%; in the test on NCI-H322M lung, 40.6%; with HOP-62 NSCLC, 30.3%; in the test with NCI-H460 lung, 17.3%; in the test with HOP-92 NSCLC, 81.1%. The growth was 22.5% with NCI-H522 lung; 29.9% in the test on A549/ATCC NSCLC; 40.9% with 786-0 renal; 7.96% (active) with COLO 205 colon; 50.5% with DU-145 prostate; 18.9% with K-562 leukemia. Moreover, the growth was 47% in the test with MALME-3M melanoma; 28.3% in the test on MDA-MB-231 breast; 66% in the test on RXF 393 renal; 29% in the test on SF-268 CNS; 29.1% in the test with SF-295 CNS; 45.8% with SF-539 CNS. Further, the growth is 68.4% with UACC-257 melanoma and 36% with M14 melanoma.

Consider `Cc1ccc(OCCOCCOCCOCCOCCOc2ccc(C)n(O)c2=S)c(=S)n1O`, for which the growth in the test on NCI-H23 lung is 14.1%; in the test with NCI-H226 lung it was 6.73% (active); in the test on NCI-H322M lung, 21.5%; with HOP-62 NSCLC, 10.5%; with NCI-H460 lung it was 3.62% (active); in the test with HOP-92 NSCLC, 34.3%. For the same compound, the growth is 25.8% with NCI-H522 lung; 13.2% with A549/ATCC NSCLC; -0.0239% (active) in the test on 786-0 renal; 10.4% with COLO 205 colon; 17.3% in the test on DU-145 prostate; 14.5% with K-562 leukemia. For the same compound, the growth with MALME-3M melanoma is 16.5%; in the test with MDA-MB-231 breast, 29.8%; in the test with RXF 393 renal, 40.6%; in the test with SF-268 CNS, 12.5%; in the test on SF-295 CNS, 16.8%; with SF-539 CNS, 1.52% (active). Also, the growth is -3.93% (active) in the test with UACC-257 melanoma and -4.25% (active) with M14 melanoma.

In the case of `COc1ccc(-c2cc(C(=O)N3N=C(c4ccc(N)cc4)CC3c3ccc(Cl)cc3)c3ccccc3n2)cc1` (stereo not given), the growth was 48.1% in the test with NCI-H23 lung; 76.5% in the test on NCI-H226 lung; 52.4% with NCI-H322M lung; 36.3% with HOP-62 NSCLC; 12.8% with NCI-H460 lung; 45.4% in the test with HOP-92 NSCLC. The growth was -3.25% (active) in the test with NCI-H522 lung; 16.9% in the test on A549/ATCC NSCLC; 25.4% in the test with 786-0 renal; 2.76% (active) in the test with COLO 205 colon; 13.9% in the test on DU-145 prostate; 7.4% (active) in the test with K-562 leukemia. For the same compound, the growth in the test on MALME-3M melanoma is 79%; with MDA-MB-231 breast it was 44.2%; with RXF 393 renal, 21.6%; in the test on SF-268 CNS, 35%; with SF-295 CNS, 21.6%; in the test with SF-539 CNS, 5.56% (active). Besides, the growth is 55.2% with UACC-257 melanoma and 9.68% (active) in the test with M14 melanoma.

For the compound `C=C1C(=O)O[C@H]2[C@H]1CC/C(COC(=O)/C=C\C(=O)NCc1ccc(Cn3c(=O)sn(CCCCl)c3=O)cc1)=C\CC[C@@]1(C)O[C@@H]21`, the growth was 84.1% with NCI-H23 lung; 92.9% with NCI-H226 lung; 107% in the test on NCI-H322M lung; 87.7% with HOP-62 NSCLC; 93.4% with NCI-H460 lung; 81.7% in the test on HOP-92 NSCLC. The growth in the test on NCI-H522 lung is -12% (active); in the test on A549/ATCC NSCLC, 92.7%; in the test on 786-0 renal it was 67.7%; in the test with COLO 205 colon, 4.69% (active); in the test with DU-145 prostate, 45.9%; with K-562 leukemia it was 26.7%. For the same compound, the growth is 49.6% in the test on MALME-3M melanoma; 71.9% with MDA-MB-231 breast; 86.9% in the test with RXF 393 renal; 93.5% with SF-268 CNS; 99.4% in the test with SF-295 CNS; 79.9% in the test on SF-539 CNS. Also, the growth in the test with UACC-257 melanoma is 68.9%; with M14 melanoma, 40.4%.

In the case of `Cc1nc2sc(C(=O)Nc3ccccn3)c(N)c2cc1C(C)O` (stereo not given), the growth was 84.3% with NCI-H23 lung; 85.8% with NCI-H226 lung; 83.1% with NCI-H322M lung; 63.9% with HOP-62 NSCLC; 80.2% in the test on NCI-H460 lung; 74.3% with HOP-92 NSCLC. The growth is 59.9% with NCI-H522 lung; 82% in the test on A549/ATCC NSCLC; 82.1% in the test with 786-0 renal; 75.1% in the test on COLO 205 colon; 103% in the test on DU-145 prostate; 31.1% in the test on K-562 leukemia. Further, the growth was 97.9% in the test with MALME-3M melanoma; 59.1% in the test on MDA-MB-231 breast; 71.2% in the test with RXF 393 renal; 83.6% in the test with SF-268 CNS; 65.1% with SF-295 CNS; 59.8% in the test on SF-539 CNS. In addition, the growth in the test on UACC-257 melanoma was 81.6%; in the test on M14 melanoma, 49.3%.

On to `CCCC(=O)NC(c1ccc2c(c1)OCO2)c1cc(Cl)c2cccnc2c1O` (stereo not given), for which the growth in the test on NCI-H23 lung is 48.3%; in the test with NCI-H226 lung, 50.4%; in the test with NCI-H322M lung, 42.1%; in the test with HOP-62 NSCLC, 23.1%; with NCI-H460 lung, 22.7%; in the test with HOP-92 NSCLC it was 39.4%. Moreover, the growth with NCI-H522 lung is 13.8%; with A549/ATCC NSCLC, 30.7%; in the test on 786-0 renal, 32.4%; in the test on COLO 205 colon, 11.5%; with DU-145 prostate, 53.7%; in the test with K-562 leukemia it was 11.4%. The growth was 42.5% in the test with MALME-3M melanoma; 34.9% in the test on MDA-MB-231 breast; 59.9% in the test on RXF 393 renal; 37.7% in the test with SF-268 CNS; 12.7% in the test with SF-295 CNS; 18.6% with SF-539 CNS. Further, the growth is 37.8% with UACC-257 melanoma and 26.3% in the test with M14 melanoma.

Consider `O=C(/C=C/c1ccccc1)c1cccc2ccccc12`, for which the growth in the test with NCI-H23 lung is 26.2%; in the test on NCI-H226 lung it was 41.2%; in the test on NCI-H322M lung, 57.5%; in the test with HOP-62 NSCLC, 37.7%; in the test on NCI-H460 lung it was 10.6%; with HOP-92 NSCLC it was 47.3%. For the same compound, the growth in the test on NCI-H522 lung is 17.2%; with A549/ATCC NSCLC, 39%; in the test with 786-0 renal it was 83.5%; in the test on COLO 205 colon, 97.7%; in the test on DU-145 prostate, 15.6%; in the test on K-562 leukemia it was 10.6%. Moreover, the growth with MALME-3M melanoma was 68.8%; in the test with MDA-MB-231 breast, 55.1%; in the test with RXF 393 renal, 12.4%; in the test on SF-268 CNS it was 42.1%; in the test with SF-295 CNS, 34.8%; in the test with SF-539 CNS it was 51.2%. Moreover, the figures for the growth in the test with UACC-257 melanoma and in the test on M14 melanoma were 40.2% and 86.7%, respectively.

Take `C/C=C1/CN(CCCCC)CC[C@H]1C(=O)c1cc2ccccc2[nH]1`: the growth in the test on NCI-H23 lung is 85.1%; in the test with NCI-H226 lung, 92.9%; in the test on NCI-H322M lung, 86.6%; in the test with HOP-62 NSCLC, 85.5%; with NCI-H460 lung, 97.3%; in the test on HOP-92 NSCLC it was 52.3%. Moreover, the growth with NCI-H522 lung was 88.1%; in the test with A549/ATCC NSCLC, 100%; in the test with 786-0 renal, 99.9%; in the test with COLO 205 colon it was 98.9%; in the test on DU-145 prostate, 99%; in the test with K-562 leukemia, 69.6%. The growth in the test on MALME-3M melanoma was 91.4%; in the test with MDA-MB-231 breast, 88.5%; in the test on RXF 393 renal, 94.1%; in the test on SF-268 CNS, 89.8%; with SF-295 CNS it was 94.5%; in the test on SF-539 CNS, 98.9%. In addition, the growth is 108% with UACC-257 melanoma and 90.2% in the test on M14 melanoma.
